Only a selection was taken, and hits are over-represented in it overall.
S1P2 blocker – S1P2 (human) receptor antagonism | 97,000 tested, 0.21% active | O95136 | AID 736 | cell-based S1P2 antagonist assay, inhibition at 5 uM | inhibition, % at 5 µM; in the data active = inhibition above about 45%;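 note: CRE beta-lactamase reporter cells expressing human S1P2 stimulated with S1P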
Target sequence (O95136 whole entry, looked up): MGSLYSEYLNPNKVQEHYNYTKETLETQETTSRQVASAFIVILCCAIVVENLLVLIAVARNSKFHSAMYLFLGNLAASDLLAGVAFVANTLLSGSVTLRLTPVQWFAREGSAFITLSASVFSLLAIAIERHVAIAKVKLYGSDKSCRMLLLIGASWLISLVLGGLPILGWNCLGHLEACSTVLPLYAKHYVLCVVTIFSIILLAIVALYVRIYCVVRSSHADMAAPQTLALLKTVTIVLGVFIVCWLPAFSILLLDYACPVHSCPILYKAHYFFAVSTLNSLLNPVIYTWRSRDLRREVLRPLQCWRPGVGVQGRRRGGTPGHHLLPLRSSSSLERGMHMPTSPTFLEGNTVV
S1P2 agonist – S1P2 (human) receptor agonism. S1P2-expressing cell line, agonist reporter read-out. activation, % at 4.5 µM. 97,000 tested, 0.46% active. O95136; in the data active = activation above about 16%
PostGolgi yeast – growth inhibition of a yeast mutant, post-Golgi transport screen; post-Golgi transport phenotypic cell assay; inhibition, % at 10 µM; 98,000 tested, 0.9% active;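 note: yeast cells grown in 1536-well plates; yeast grown about 18 h at 30C before absorbance read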
GALR2 blocker – blocks the human galanin receptor 2. O43603. GALR2-expressing cells, antagonist mode. inhibition, % at 4 µM. 140,000 tested, 0.39% active. AID 828; in the data active = inhibition above about 27%;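 note: cells stimulated with galanin 1-16 at roughly its EC80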
Target sequence (O43603 whole entry, looked up): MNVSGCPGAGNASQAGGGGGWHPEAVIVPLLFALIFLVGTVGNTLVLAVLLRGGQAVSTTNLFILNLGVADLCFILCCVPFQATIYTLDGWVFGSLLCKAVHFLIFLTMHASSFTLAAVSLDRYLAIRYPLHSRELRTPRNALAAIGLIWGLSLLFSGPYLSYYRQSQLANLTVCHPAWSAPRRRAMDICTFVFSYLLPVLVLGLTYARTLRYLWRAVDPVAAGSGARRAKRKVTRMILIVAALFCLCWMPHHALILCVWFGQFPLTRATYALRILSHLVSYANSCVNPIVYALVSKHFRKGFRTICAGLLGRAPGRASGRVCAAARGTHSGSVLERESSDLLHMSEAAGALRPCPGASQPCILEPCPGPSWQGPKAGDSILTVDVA
GALR2 ag – GALR2 (human) receptor agonism | O43603 | activation, % (no concentration beside the values) | 140,000 tested, 0.48% active | GALR2-expressing cells, agonist activation read-out; in the data active = activation above about 5%, passing the limit was not always enough
PostGolgi ctrl – inhibits growth of the yeast control strain | efflux-deficient yeast background strain, growth absorbance A615, 16 h | inhibition, % at 10 µM | 98,000 tested, 5% active | AID 738
Of the large screens only hits and unclear results are named; the others gave an inactive call. Cut-off read from the data, not from the text of the source, unless noted: active = inhibition above about 30%; inactive = the rest.

CCn1c2ccccc2c2cc(/C=N/n3cnnc3)ccc21	PostGolgi ctrl 42
COc1ccccc1NC(=O)c1cc2n(n1)C(C(F)(F)F)CC(c1ccc3c(c1)OCO3)N2 (configuration not stated)	PostGolgi ctrl 37.5
CC1CCN(C(=O)Nc2cccc(NC(=O)N3CCC(C)CC3)c2)CC1	PostGolgi ctrl 30.5
CSc1nc2ccccc2n1CC(=O)Nc1cc(C(F)(F)F)ccc1N1CCOCC1	none
COc1cc(NC(=O)c2cccs2)c(C(=O)OCC(=O)NC(C)c2ccccc2)cc1OC (configuration not stated)	PostGolgi ctrl 30
Cc1ccccc1NC(=S)NCc1ccc2c(c1)OCO2	PostGolgi ctrl 38
OCCN(CCO)c1ncnc2c1oc1ccc(Br)cc12	S1P2 agonist 20
N#Cc1c(N2CCCCC2)nc(N)c2c(N)nc3c(c12)CC(c1ccccc1)O3 (configuration not stated)	PostGolgi ctrl 53
CCn1nc([N+](=O)[O-])c(C(C#N)c2nc3cc(C(F)(F)F)ccc3s2)c(Cl)c1=O (configuration not stated)	PostGolgi ctrl 36
CCCc1c(O)c2ccccc2[nH]c1=O	none
CCCc1cc(C(N)=O)c(NC(=O)c2cc(C)on2)s1	PostGolgi ctrl 49
CCOC(=O)CN1CC23C=CC(O2)C(C(=O)Nc2ccc(F)c(C)c2)C3C1=O (configuration not stated)	PostGolgi ctrl 36.4
Cc1ccc(C)c2[nH]c(=O)c(CN(Cc3ccco3)C(=O)Nc3ccccc3)cc12	PostGolgi ctrl 42
CCn1c(/C=N/n2cnnc2)nc2ccccc21	none
NC(=O)CSc1nc(N)c2c3c(sc2n1)CCCCC3	PostGolgi ctrl 31 (no result: S1P2 blocker, S1P2 agonist)
CN1CCN(C(=O)c2ccc(COc3ccc(Cl)cc3Cl)cc2)CC1	none
CSc1nnc(Cn2c(=O)sc3ccccc32)n1-c1ccccc1	none
COC(=O)c1cc(NC(=O)Cc2ccc(OC)cc2)cc(C(=O)OC)c1	none
O=C(NCc1ccc2c(c1)OCO2)c1ccc(-n2cnnn2)cc1	PostGolgi yeast 41
CCCCc1c(O)c2ccccc2[nH]c1=O	PostGolgi ctrl 43
CC(C)(C)c1ccc(CSc2nnc(-c3ccccn3)n2Cc2ccco2)cc1	S1P2 agonist 32
CC(Sc1nnc(-c2cccnc2)n1-c1ccccc1F)C(=O)N1CCCc2ccccc21 (configuration not stated)	none (no result: S1P2 blocker, S1P2 agonist, PostGolgi yeast, PostGolgi ctrl)
Cc1cc(C)c(C(CC(=O)c2cccs2)C(C#N)C#N)c(C)c1 (configuration not stated)	none (no result: S1P2 blocker, S1P2 agonist, PostGolgi yeast, PostGolgi ctrl)
CCN1CCN(Cc2ccccc2NC(=O)Nc2ccc(C)cc2)CC1	PostGolgi ctrl 35
O=C(NCc1ccc2c(c1)OCO2)c1ccncc1	none (no result: S1P2 blocker, S1P2 agonist)
CCC(OC(=O)C(NC(=O)c1ccccc1)c1ccccc1)C(=O)Nc1cc(C)on1 (configuration not stated)	PostGolgi yeast 42
C=CCn1c(COc2ccc(Cl)cc2)nnc1SCc1ccc(C#N)cc1	PostGolgi yeast 47, PostGolgi ctrl 41
Cc1nn(-c2ccccc2)c2c1C(c1ccc([N+](=O)[O-])cc1)N1C(=N2)C(=O)Nc2ccccc21 (configuration not stated)	none (no result: S1P2 blocker, S1P2 agonist, PostGolgi yeast, PostGolgi ctrl)
CN(c1ccccc1)c1nc(-n2ccnc2)nc(-n2ccnc2)n1	PostGolgi yeast 48, PostGolgi ctrl 55
N#Cc1ccc(CSc2ncnc3c2cnn3Cc2ccccc2)cc1	PostGolgi ctrl 39
c1cncc(-c2noc(-c3cccc4ccccc34)n2)c1	none
C=C(C)COc1ccc(-c2[nH]ncc2-c2ccccc2OC)c(O)c1	PostGolgi yeast 54.1, PostGolgi ctrl 51.8
CCCCN(C(=O)CSc1nnc(-c2ccccc2OC)n1C)c1c(N)n(Cc2ccccc2)c(=O)[nH]c1=O	none (no result: S1P2 blocker, S1P2 agonist, PostGolgi yeast, PostGolgi ctrl)
COc1ccc(-c2nc3c(=O)n(C)c(=O)[nH]c3n2CCc2ccccc2)cc1	none
Cc1cccc(N2CCN(C(=O)c3ccc(CS(=O)(=O)c4ccccc4C)o3)CC2C)c1 (configuration not stated)	none
CCN(Cc1nc2ccccc2c(=O)[nH]1)Cc1nc2cc(OC)c(OC)cc2c(=O)[nH]1	S1P2 agonist 17.6
CSCCC(NC(=O)c1cccc([N+](=O)[O-])c1)C(=O)O (configuration not stated)	none (no result: S1P2 blocker, S1P2 agonist, PostGolgi yeast, PostGolgi ctrl)
COc1ccc(C)cc1S(=O)(=O)N1CCC(C)CC1	PostGolgi ctrl 41.6
c1ccc(-c2cn3c(n2)-c2ccccc2C3)cc1	none (no result: S1P2 blocker, S1P2 agonist, PostGolgi yeast, PostGolgi ctrl)
O=C(CC(=O)c1ccccc1O)c1ccc(F)cc1	PostGolgi ctrl 58
COc1ccccc1OC(C)c1nnc(SCC(=O)Nc2c(C)n(C)n(-c3ccccc3)c2=O)n1-c1ccccc1 (configuration not stated)	none
O=c1oc2ccccc2cc1-c1ccc(O)cc1O	none (no result: S1P2 blocker, S1P2 agonist, PostGolgi yeast, PostGolgi ctrl)
c1ccc2sc(Cc3nnc4n3CCCCC4)nc2c1	PostGolgi ctrl 41 (no result: S1P2 blocker, S1P2 agonist)
Cc1ccccc1N1CCN(C2=NC(=O)/C(=C/c3cn[nH]c3-c3ccccc3)S2)CC1	none (no result: S1P2 blocker, S1P2 agonist, PostGolgi yeast, PostGolgi ctrl)
O=C(Oc1ccccc1)N1CCN(c2ccc(F)cc2)CC1	none
CCCc1cc(C(N)=O)c(NC(=O)c2ccoc2C)s1	none
O=S(=O)(Nc1nc2ccccc2nc1N1CCc2ccccc2C1)c1ccc(Cl)cc1	none (no result: S1P2 blocker, S1P2 agonist, PostGolgi yeast, PostGolgi ctrl)
C=CCNc1nc(N(c2ccccc2)c2ccccc2)nc(-n2ccnc2)n1	PostGolgi ctrl 35
CCCc1nc(SCC(=O)Nc2ccccc2)c2c(=O)n(C)c(=O)n(C)c2n1	none
CCNc1ccc(C(=O)OCC(=O)c2cc(C)n(Cc3ccc4c(c3)OCO4)c2C)cc1[N+](=O)[O-]	none (no result: S1P2 blocker, S1P2 agonist, PostGolgi yeast, PostGolgi ctrl)
Cc1nn2c(N3CCOCC3)c3c(nc2c1-c1ccccc1)CCCC3	PostGolgi ctrl 79
Cc1[nH]c2ccc(OCc3ccccc3)cc2c1CCN1C(=O)OC(C)(C)C1(C)O (configuration not stated)	none
CCOc1ccc(OCCOCCNCCOC)cc1	none (no result: S1P2 blocker, S1P2 agonist, PostGolgi yeast, PostGolgi ctrl)
CCOc1ccc(OCC)c(S(=O)(=O)NNC(=O)c2c(C)nc3ccccn23)c1	none (no result: S1P2 blocker, S1P2 agonist, PostGolgi yeast, PostGolgi ctrl)
CCc1ccc2nc(N3C(=O)C(O)=C(C(=O)c4ccco4)C3c3cccs3)sc2c1 (configuration not stated)	PostGolgi ctrl 36
CCOc1ccc(-c2[nH]ncc2Oc2ccccc2OCC)c(O)c1	PostGolgi yeast 91.1, PostGolgi ctrl 56.9
CCCC/C(O)=C1\C(=O)CC(C)(C)CC1=Nc1ccccc1OC	PostGolgi ctrl 31
Cc1ccnn1CC(=O)N/N=C/c1ccc2c(c1)OCO2	none (no result: S1P2 blocker, S1P2 agonist, PostGolgi yeast, PostGolgi ctrl)
CC(C)n1cc(/C=C(\C#N)S(=O)(=O)c2ccccc2)c2ccccc21	PostGolgi ctrl 36.2
O=C1CS/C(=N/N=C2C3CC4CC(C3)CC2C4)N1	none (no result: S1P2 blocker, S1P2 agonist, PostGolgi yeast, PostGolgi ctrl)
Cc1ccc(SC(C)C(=O)Nc2cccnc2)cc1 (configuration not stated)	none
Cc1ccc(OCc2nnc(SCc3ccc(C#N)cc3)n2-c2ccc(C)cc2)cc1	PostGolgi ctrl 39
COc1cc2oc3ccccc3c2cc1N(CC(=O)N(C)C)S(=O)(=O)c1ccc(C)cc1	none
O=C(Nc1cccc(NC(=S)NC(=O)c2cccs2)c1)c1ccccc1	none (no result: S1P2 blocker, S1P2 agonist, PostGolgi yeast, PostGolgi ctrl)
O=C(Cc1ccccc1)Nc1scc(-c2ccccc2)c1C(=O)N1CCOCC1	none
CCc1ccc(/C=C/C(=O)c2ccc(S(=O)(=O)N(C)C)cc2)cc1	none (no result: S1P2 blocker, S1P2 agonist, PostGolgi yeast, PostGolgi ctrl)
COC(=O)Cn1c(=NC(=O)C2COc3ccccc3O2)sc2cc(S(N)(=O)=O)ccc21 (configuration not stated)	none (no result: S1P2 blocker, S1P2 agonist, PostGolgi yeast, PostGolgi ctrl)

Assay outcomes as filed in PubChem BioAssay.
